Screens as filed in PubChem.
The list is not random: actives were taken first. Their share in the collection is about 17%.
TGFb SMAD3 inh = qHTS for Inhibitors of TGF-b. Potency, µM (titrated, usually from 46.1 µM), usual class: inhibitors. HepG2 CAGA-GFP TGF-b/SMAD3 reporter, GFP fluorescence, 18 h; TGF-beta stimulated, 500 pg/mL final. AID 588855, 2011. 410,000 tested, 1.2% active; further: nearly all actives have a fitted effect of over 65% in size
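GFP signal (ex488/em500-530) from TGF-beta-stimulated HEPG2 CAGA-GFP cells, 500 pg/mL final, 18 h at 37 degrees C in DMEM plus 1% FBS, normalized to unstimulated and DMSO-stimulated controls.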
TDP1 cell CPT = qHTS for Inhibitors of human tyrosyl-DNA phosphodiesterase 1 (TDP1): qHTS in cells in presence of CPT. AID 686979, 2013. Potency, µM (doses to about 46.2 µM), most hits filed as inhibitors. 420,000 tested, 12% active. chicken DT40 Tdp1-/-;hTDP1 cells + 20 nM CPT, ATP luminescence, 48 h; further: nearly all actives have a fitted effect of over 55% in size
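Chicken DT40 Tdp1-/- cells stably complemented with human TDP1 were seeded at 400 cells/well in medium containing 20 nM camptothecin, exposed to pin-transferred compounds, and grown at 37 °C for at least 48 hr. Viability was read as ATP luminescence.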
HepG2 viability = qHTS for Inhibitors of TGF-b: Cytotox Counterscreen. 410,000 tested, 0.76% active. HepG2 CAGA-GFP viability, ATP luminescence, 18 h. Potency, µM (highest dose often 46.1 µM), usual class: cytotoxic
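HepG2 CAGA-GFP cells (1000/well, DMEM with 1% FBS) received compound, then TGF-beta at 500 pg/mL final, and were incubated 18 hours at 37 degrees C. Viability was read by CellTiter-Glo luminescence. Media-only wells were set as complete cell-killing and DMSO as no toxicity.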
ATXN viability = Viability Counterscreen for Primary qHTS for Inhibitors of ATXN expression | AID 651635, 2014 | S2 cells (HEK-293 line with an ATXN2-luciferase reporter) viability, CellTiter-Fluor protease fluorescence, 24 h | 400,000 tested, 0.49% active | Potency, µM (titrated, usually from 56.7 µM), usual class: cytotoxic; further: nearly all actives have a fitted effect of over 40% in size
DT40 TDP1 no CPT = qHTS for Inhibitors of human tyrosyl-DNA phosphodiesterase 1 (TDP1): qHTS in cells in absence of CPT; Potency, µM (series often up to 46.2 µM), most hits filed as inhibitors; AID 686978, 2013; 420,000 tested, 15% active; DT40 Tdp1-/- hTDP1 cells, no CPT, ATP luminescence, 48 h; further: nearly all actives have a fitted effect of over 55% in size
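Stably hTDP1-transfected Tdp1-null chicken DT40 cells were treated with library compounds minus camptothecin and grown for at least 48 hr at 37 °C, after which cellular ATP was quantified by luminescence.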
ATXN2 expr inh = Primary qHTS for Inhibitors of ATXN expression. HEK-293 ATXN2-luciferase reporter, luminescence, 24 h. Potency, µM (top dose mostly 57 µM), actives largely listed as inhibitors. 360,000 tested, 0.72% active; further: nearly all actives have a fitted effect of over 55% in size
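qHTS (up to 57 uM final) was run with 24 h compound exposure of reporter cells at 37 °C. Each well was multiplexed: SteadyGlo luminescence measured ATXN2-luciferase expression after a fluorogenic Gly-Phe-AFC viability readout (25 uM final).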
A number is an active result. The call rests on the fitted dose curve; in most records, active means well fitted curve in the direction sought with a large enough effect; inconclusive means small, poorly fitted or top-dose-only effect, or another doubt; inactive means no such curve, though single readings can be large; an effect the other way counts as inactive or inconclusive.

Results for Cc1ccc(Oc2ccccc2NC(=O)CN2C(=O)NC3(CCCC3)C2=O)cc1 ?
TGFb SMAD3 inh: inactive; TDP1 cell CPT: inactive; HepG2 viability: inactive; ATXN viability: inactive; DT40 TDP1 no CPT: inconclusive; ATXN2 expr inh: inactive

Results for O=C(N/N=C/c1ccc(Br)cc1)c1ccc(Br)o1 ?
TGFb SMAD3 inh: inactive; TDP1 cell CPT: inactive; HepG2 viability: inactive; ATXN viability: inactive; DT40 TDP1 no CPT: inconclusive; ATXN2 expr inh: inactive

What do the screens show for `COc1ccccc1Nc1nc2ccc(C)cc2n2cnnc12`?
TGFb SMAD3 inh: inactive; TDP1 cell CPT: inconclusive; HepG2 viability: inactive; ATXN viability: inactive; DT40 TDP1 no CPT: 18µM

How did CC(=O)Nc1cccc(C(=O)OCC(=O)N(c2ccccc2)C2CCS(=O)(=O)C2)c1 (centres undefined) do in these assays?
TGFb SMAD3 inh: inactive; TDP1 cell CPT: inactive; HepG2 viability: inactive; ATXN viability: inactive; DT40 TDP1 no CPT: inactive; ATXN2 expr inh: inactive

How did CCNc1nc(SCCOc2ccc(C)cc2)nc(N(C)C)n1 do in these assays?
TGFb SMAD3 inh: inactive; TDP1 cell CPT: 16µM; HepG2 viability: inactive; ATXN viability: inactive; DT40 TDP1 no CPT: 21µM; ATXN2 expr inh: inactive

Results for O=C(NCC(c1cccnc1)N1CCc2ccccc21)c1ccc(F)cc1 (centres undefined) ?
TGFb SMAD3 inh: inconclusive; TDP1 cell CPT: 23.1µM; HepG2 viability: inactive; DT40 TDP1 no CPT: 18.4µM

How did Cc1csc(NC(=O)C2CCCCC2)n1 do in these assays?
TGFb SMAD3 inh: inactive; TDP1 cell CPT: inconclusive; HepG2 viability: inactive; ATXN viability: inactive; DT40 TDP1 no CPT: inconclusive; ATXN2 expr inh: inactive

What do the screens show for `COc1ccc(CCNC(=O)C2=C(C)C(=O)OC23CCCCC3)c(OC)c1`?
TDP1 cell CPT: inconclusive; HepG2 viability: inactive; DT40 TDP1 no CPT: inconclusive

How did CCOCCCn1c(=N)c(S(=O)(=O)c2ccc(Cl)cc2)cc2c(=O)n3cccc(C)c3nc21 do in these assays?
TGFb SMAD3 inh: inactive; HepG2 viability: inactive; ATXN viability: inactive; ATXN2 expr inh: inactive

What do the screens show for `Cc1ccc(C)c(S(=O)(=O)Nc2ccc(O)c3ccccc23)c1`?
TGFb SMAD3 inh: inconclusive; TDP1 cell CPT: 13µM; HepG2 viability: inactive; ATXN viability: inconclusive; DT40 TDP1 no CPT: 15µM

How did O=c1c2c3c(sc2n(CCN2CCCC2)c(=O)n1Cc1ccco1)CCCCC3 do in these assays?
TGFb SMAD3 inh: inactive; TDP1 cell CPT: 8.2µM; HepG2 viability: inactive; ATXN viability: inactive; DT40 TDP1 no CPT: 11.6µM; ATXN2 expr inh: inactive

What do the screens show for `CCCCC(=O)Oc1ccc2oc(-c3ccc(OC)cc3)cc(=O)c2c1`?
TGFb SMAD3 inh: inactive; TDP1 cell CPT: inactive; HepG2 viability: inactive; ATXN viability: inactive; DT40 TDP1 no CPT: inactive; ATXN2 expr inh: inactive

Results for Cc1cccc(NS(=O)(=O)c2ccc(C(=O)NCCCN3CCCC3=O)cc2)c1C ?
TGFb SMAD3 inh: inactive; TDP1 cell CPT: inconclusive; HepG2 viability: inactive; ATXN viability: inactive; DT40 TDP1 no CPT: inconclusive; ATXN2 expr inh: inactive

Results for CC(C)C(N)c1csc(NC(=O)Nc2cccc(C(F)(F)F)c2)n1 (centres undefined) ?
TGFb SMAD3 inh: inconclusive; TDP1 cell CPT: 15µM; HepG2 viability: inactive; DT40 TDP1 no CPT: 15µM; ATXN2 expr inh: inconclusive

Results for C=CC[C@@H](CC(=O)N[C@H](CO)Cc1ccccc1)C(=O)N[C@@H](COC(=O)[C@@H](CC=C)CC(=O)OC(C)(C)C)Cc1c[nH]c2ccccc12 ?
TGFb SMAD3 inh: inactive; TDP1 cell CPT: 16µM; HepG2 viability: inactive; ATXN viability: inactive; DT40 TDP1 no CPT: inconclusive; ATXN2 expr inh: inactive

How did Cc1cc(C)cc(Oc2ccccc2C=O)c1 do in these assays?
TGFb SMAD3 inh: inactive; TDP1 cell CPT: 5.8µM; HepG2 viability: inactive; ATXN viability: inactive; DT40 TDP1 no CPT: 4.6µM; ATXN2 expr inh: inactive

Results for CC[C@@H](C)C(NC(=O)OC(C)(C)C)c1cn([C@@H](Cc2ccc(O)cc2)C(=O)N2CCN(C(=O)OC(C)(C)C)CC2)nn1 (some centres undefined) ?
TGFb SMAD3 inh: inactive; TDP1 cell CPT: inconclusive; HepG2 viability: inactive; ATXN viability: inactive; DT40 TDP1 no CPT: inconclusive; ATXN2 expr inh: inactive

What do the screens show for `COc1ccc(C2CC(c3ccccc3)=NN2C(=O)CCC(=O)O)cc1` (centres undefined)?
TGFb SMAD3 inh: inactive; TDP1 cell CPT: inactive; HepG2 viability: inactive; ATXN viability: inactive; DT40 TDP1 no CPT: inactive; ATXN2 expr inh: inactive

Results for CCOc1ccccc1-c1nc(C(N)=O)c2c(n1)n(-c1ccc3c(c1)OCO3)c(=O)n2C ?
TGFb SMAD3 inh: inactive; HepG2 viability: inactive; ATXN viability: inactive; ATXN2 expr inh: inactive

How did CCN(CC)c1ccc(/C=C/c2cc(Cl)nc3ccccc23)cc1 do in these assays?
TGFb SMAD3 inh: inactive; TDP1 cell CPT: inconclusive; HepG2 viability: inactive; DT40 TDP1 no CPT: 15.8µM

How did O=C1NC2c3c(Cl)sc(Cl)c3C(=O)C2O1 (centres undefined) do in these assays?
TGFb SMAD3 inh: inactive; TDP1 cell CPT: 20.6µM; HepG2 viability: inactive; ATXN viability: inconclusive; DT40 TDP1 no CPT: 20.6µM; ATXN2 expr inh: inconclusive

Results for Cc1ccc(Nc2c3c(nc4nncn24)CCC3)cc1 ?
TDP1 cell CPT: inactive; HepG2 viability: inactive; DT40 TDP1 no CPT: inactive

How did CC(C)OC(=O)c1ccc2nc3ccccc3nc2c1 do in these assays?
TGFb SMAD3 inh: inactive; TDP1 cell CPT: inactive; HepG2 viability: inactive; ATXN viability: inactive; DT40 TDP1 no CPT: inconclusive; ATXN2 expr inh: inactive

What do the screens show for `COc1ccc(OC)c(/C=C/C(=O)N(C)CC(=O)Nc2cc(C)ccc2C)c1`?
TGFb SMAD3 inh: inactive; TDP1 cell CPT: inactive; HepG2 viability: inactive; DT40 TDP1 no CPT: inconclusive; ATXN2 expr inh: inactive

What do the screens show for `COC(=O)[C@H](CC(C)C)N1Cc2cc(OC)cc(OC)c2-c2ccccc2S1(=O)=O`?
TGFb SMAD3 inh: inconclusive; TDP1 cell CPT: inconclusive; HepG2 viability: inactive; ATXN viability: inconclusive; DT40 TDP1 no CPT: 16µM; ATXN2 expr inh: inactive

What do the screens show for `CCCCc1c(-c2ccccc2OC)ncn1Cc1ccc(-c2ccccc2)cc1`?
TDP1 cell CPT: 14.6µM; DT40 TDP1 no CPT: 20.6µM; ATXN2 expr inh: 25.1µM
